Drawing on PubChem BioAssay AID686979 (National Center for Advancing Translational Sciences (NCATS), 2013), this text covers Potency for 36 compounds.

Values joined by “and” are separate entries in the source; they are usually repeats but may differ in a detail not shown here. Equal values may be shown once. About 50,000 (12%) of roughly 420,000 compounds were called active. Where a call stands in place of a potency, no number is given. Another 26% or so got no clear call; they are omitted. Calls follow the shape of the dose curve; as a rule, active = well fitted inhibition curve with a large enough effect; inconclusive = small, poorly fitted or top-dose-only effect; inactive = flat fitted curve, though single readings scatter. For the sample, actives were picked, then their nearest neighbours and some compounds at random.
Potency is read from the fitted curve at half-maximal effect.

This test can be described thus: qHTS for Inhibitors of human tyrosyl-DNA phosphodiesterase 1 (TDP1): qHTS in cells in presence of CPT. Also: nearly all actives have a fitted effect of over 55% in size. As to conditions: chicken DT40 Tdp1-/-;hTDP1 cells + 20 nM CPT, ATP luminescence, 48 h; series mostly up to 46.2 µM. In a few lines: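 Chicken DT40 Tdp1-/- cells complemented with human TDP1, 400 cells/well, exposed to compounds plus 20 nM camptothecin for at least 48 h at 37 C; viability read as ATP content by CellTiter-Glo luminescence.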
Background: qHTS replaces the single test concentration by a dilution series.
Regarding `Cc1ccc(-c2nnc(SCc3ccccc3C)o2)cc1`, the Potency result was “inactive”.

On to `COc1ccc(Br)cc1C1CC(=O)Nc2c1c(C)nn2-c1nc(C)cc(C)n1` (stereo unspecified), for which the Potency was 16.4 µM (active).

As for `COc1cc(-c2cc3n(C)c(C)c(CCC(=O)Nc4ccc(F)cc4)c(=O)n3n2)cc(OC)c1OC`, the Potency entry is “inactive”.

Regarding `CSc1sc(C)cc1C1C(C#N)=C(N)N(c2cccnc2)C2=C1C(=O)CCC2` (stereo unspecified), the Potency was 11.6 µM (active).

Turning to `CN(Cc1ccco1)S(=O)(=O)c1nnc(NC(=O)c2ccccc2)s1`, the Potency result was “inactive”.

Turning to `C[n+]1cc(-c2ccccc2)oc1-c1ccccc1`, the Potency entry was “inactive”.

`O=C(NCCS(=O)(=O)N1CCN(c2ccccc2)CC1)c1ccco1`: the Potency entry is “inactive”.

In the case of `Cc1cccc(NC(=O)Nc2ccc(OCc3ccccc3)cc2)n1`, the Potency result is “inactive”.

With `O=C(NNC(=O)C1CCN(c2ncccn2)CC1)c1ccccc1`, the Potency entry was “inactive”.

In the case of `O=[N+]([O-])c1ccc(S(=O)(=O)N2CCN(c3nc(-c4ccccc4)nc4ccccc34)CC2)cc1`, the Potency result was “inactive”.

`Cn1c(C(=O)N2CCC(C(=O)N3CCN(c4ccccc4)CC3)CC2)cc2sccc21`: the Potency is 13 µM (active).

With `N#Cc1c(NCCO)ccc([N+](=O)[O-])c1NCCO`, the Potency entry was “inactive”.

As for `CO[C@@H]1[C@@H](OC(N)=O)[C@@H](O)C(Oc2ccc3c(O)c(NC(=O)c4ccc(O)c(CC=C(C)C)c4)c(=O)oc3c2C)OC1(C)C` (stereo partly specified), the Potency result was “inactive”.

For the compound `Cc1ccc(S(=O)(=O)N2CCN(C(=O)COC(=O)CNC(=O)c3ccc(C(C)(C)C)cc3)CC2)c(C)c1`, the Potency entry was “inactive”.

With `COc1cc(-n2c(C)nc3cc(C(=O)NCc4ccco4)ccc32)cc(OC)c1OC`, the Potency entry is “inactive”.

In the case of `Cc1n[nH]c(C)c1S(=O)(=O)N1CCCC(C(=O)Nc2ccc(Br)cc2)C1` (stereo unspecified), the Potency result was “inactive”.

As to `Cc1cc(NC(=O)C(C)N2C(=O)c3ccccc3S2(=O)=O)no1` (stereo unspecified), the Potency entry is “inactive”.

`O=C(Nc1nnc(-c2ccccc2F)s1)c1ccccc1F`: the Potency result was “inactive”.

`Cc1cc(C)cc(NC(=O)NC2CCN(CC(=O)Nc3cccc(Cl)c3C)CC2)c1`: the Potency entry is “inactive”.

Consider `COc1ccc(CCc2nc(-c3cccs3)no2)cc1`, for which the Potency entry was “inactive”.

Turning to `Cc1ccc(NC(=O)C2CCCN2S(=O)(=O)c2cccc3cccnc23)c(C)c1` (stereo unspecified), the Potency was 23.1 µM (active) and 16.4 µM (active).

Take `COc1ccc(-c2csc(Nc3ccc(O)cc3)n2)cc1`: the Potency is 10.3 µM (active).

In the case of `CCOC(=O)C1=C(c2ccccc2)NC(=S)NC1c1ccc(Cl)cc1` (stereo unspecified), the Potency result was “inactive”.

With `Cc1ccc(SCc2c(C(=O)N/N=C/C3CC=CCC3)nnn2-c2nonc2N)cc1` (stereo unspecified), the Potency entry was “inactive”.

With `Cc1onc(-c2ccccc2Cl)c1C(=O)NCCn1ccc2ccccc21`, the Potency entry is “inactive”.

On to `O=C(O)CCN(Cc1ccccc1)S(=O)(=O)c1c(Cl)cccc1Cl`, for which the Potency entry was “inactive”.

As for `C=CCCC(=O)N1C[C@H]2CON(C)[C@H]2C[C@H]1c1cccc(Nc2ccccc2)c1`, the Potency entry was “inactive”.

For `c1csc(-c2nc(-c3ccncc3)no2)c1`, the Potency entry is “inactive”.

For the compound `COc1ccc(Nc2nc(NCc3ccco3)nc(N/N=C/c3ccccc3Cl)n2)cc1`, the Potency was 20.6 µM (active).

With `COc1ccc2[nH]c(=S)cc(C)c2c1`, the Potency result is “inactive”.

Consider `CCCCOc1ccc(CSC(=N)N)cc1[N+](=O)[O-]`, for which the Potency was 13 µM (active).

On to `Cc1ccc(OC(=O)c2cncc(Br)c2)c(C)c1`, for which the Potency result was “inactive”.

Turning to `CCOc1cc(/C=N/NC(=O)c2c(C)nc3ccc(Cl)cn23)ccc1O`, the Potency was 13 µM (active).

Turning to `CCOc1ccccc1NC(=O)C1=C(C)Nc2ncnn2C1c1ccc(NC(C)=O)cc1` (stereo unspecified), the Potency entry is “inactive”.

For the compound `Cc1cccc(C(=O)OCC(=O)Nc2ccc(F)cc2)c1`, the Potency entry is “inactive”.

On to `COc1ccc(CNC(=O)C2=Cc3cccc(OC)c3OC2)cc1OC`, for which the Potency result was “inactive”.
